Source: PubChem BioAssay
BRCT PPI green: BRCA1 BRCT-phosphoprotein interaction inhibition | Potency, µM (titrated, usually from 76.9 µM), without a hit: at the highest dose activity change, negative = inhibition, most hits filed as inhibitors | P38398 | 75,000 compounds, 0.05% hits | BRCA1 BRCT-phosphopeptide binding, green fluorescence polarization;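 note: potency is the fitted concentration of half-maximal effect; plate controls were peptide without protein for full effect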
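Fluorescence polarization: His-tagged BRCT (~35 kDa BRCA1 C-terminus, 250 nM) bound to 100 nM fluorescein-labeled phosphorylated 10-aa BACH1 peptide, pH 7.3 phosphate buffer with DTT and Tween 20. Compounds incubated 12 min at room temperature; inhibition read as lowered polarization.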
BRCT inh red: BRCT-phosphoprotein interaction inhibition (red fluorophore); Potency, µM (titrated, usually from 76.9 µM), without a hit: at the highest dose activity change, negative = inhibition, most hits filed as inhibitors; 75,000 compounds, 0.03% hits; P38398; BRCT-phosphopeptide binding, red fluorescence polarization; note: % is set by controls: 0 for no effect and ±100 for the full control effect
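Rhodamine-labelled pBACH1 10-mer (100 nM) bound to BRCT domain (100 nM) at pH 7.3; compounds incubated 12 min room temperature, polarization read. Free peptide defines full inhibition; unlabelled decapeptide titrated as control.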
YjeE inh: YjeE (TsaE) inhibition, E. coli | purified YjeE enzyme, qHTS inhibition assay | Potency, µM | 71,000 compounds, 0.05% hits
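Fluorescence polarization of a BODIPY Texas Red–ADP probe (2 uM) bound to purified YjeE (10 uM) was read after 15 min room-temperature incubation with compounds. Loss of polarization marks inhibitors; ADP serves as titrated control.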
Hsp90 Hop PPI: changes Hsp90-Hop TPR2A binding signal, up or down; AlphaScreen TPR2A-His6 binding biotin-Hsp90 C-terminal peptide; Potency, µM (top dose mostly 57 µM), inactives show at the top dose activity change, negative = inhibition; 71,000 compounds, 0.44% hits; active = well fitted curve in either direction with a large enough effect; note: potency is the fitted concentration of half-maximal effect; % is set by controls: 0 for no effect and ±100 for the full control effect
USP2a inh: USP2a (human) protease inhibition; O75604; Potency, µM (top dose mostly 38.3 µM), inactives show at the top dose activity change, negative = inhibition, actives largely listed as inhibitors; 60,000 compounds, 0.1% hits; AID 927; USP2a enzymatic assay, qHTS inhibition; note: potency is the fitted concentration of half-maximal effect; nearly all actives have a fitted effect of over 60% in size
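USP2 core (20nM final) preincubated 30 min RT with compound, then Ub-PLA2 20nM and NBD C6-HPC 20uM final added; buffer 20mM Tris-HCl pH 8.0, 2mM CaCl2. Fluorescence Ex 460/Em 535 read at 0 and 2.5 h; normalized to NEM.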
Hsp90 TPR2A CRC: confirmation and counter-screen of Hsp90 TPR2A co-chaperone interaction disrupters. activity, negative = inhibition, % at 40 µM or 46 µM, hits read low. AlphaScreen TPR2A-His6 / biotin-Hsp90 peptide binding. 45 compounds, 100% hits. shares compounds with Hsp90 Hop PPI;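 active = compound lowering the Hsp90 and TPR2A binding signal, whether or not the linker counterscreen also flagged it as an artifact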
Numbers without * were called inactive; i = inactive; x = no result shown; [ ] = dose if it differs, or a comment. Compounds with a hit are over-represented: about 0.46% of the library has one in this group of screens. Unless noted, calls come from the whole dose curve; as a rule, active = well fitted curve in the direction sought with a large enough effect; inconclusive = small, poorly fitted or top-dose-only effect, or another doubt; inactive = no such curve, though single readings can be large; an effect the other way counts as inactive or inconclusive.

SMILES	BRCT PPI green	BRCT inh red	YjeE inh	Hsp90 Hop PPI	USP2a inh	Hsp90 TPR2A CRC
O=S(=O)(Nc1cccc2ncccc12)c1cccs1	-2.1%	1.1%	i	15.8µM*	1.0%	-99.9*[alpha-screen platform artifact]
CCOC(=O)CSc1nc2ccccc2c(=O)n1C1CCCC1	-1.8%	-0.8%	i	-3.1%	-1.4%	x
O=C(CN1C(=O)CCC1=O)Nc1nc(-c2ccccn2)cs1	-1.2%	0.4%	i	2.51µM*	x	-99.6*[alpha-screen platform artifact]
Cn1cccc1C(=O)Nc1nc(-c2ccccn2)cs1	-0.6%	-1.0%	i	6.31µM*	28.1%	-99.5*[alpha-screen platform artifact]
Cc1cccc(Nc2nc(-c3ccccn3)cs2)n1	-0.9%	-1.1%	i	-7.8%	23.5%	x
O=C(NCCN1CCCC1)c1ccc(-n2c(=O)c(=O)[nH]c3ccccc32)cc1	-1.9%	-1.1%	x	x	x	x
CCN(CC)CCCC(C)NC(=O)c1ccc(Cc2nc3ccccc3[nH]2)cc1 (stereo unspecified)	-0.3%	-0.6%	x	x	x	x
CCCCNC(=O)CSc1nc2ccccc2c(=O)n1C1CCCC1	-0.7%	-1.6%	i	1.2%	2.2%	-100.0*[alpha-screen platform artifact]
CC(C)N(CCNC(=O)c1ccc(Cc2nc3ccccc3[nH]2)cc1)C(C)C	-1.9%	-2.3%	x	x	x	x
Cn1c(=O)[nH]c2nnc(-c3ccccc3)nc2c1=O	x	x	x	x	x	12.2
O=c1[nH]c(=O)n([C@H]2C[C@H](O)[C@H](CO)O2)cc1/C=C\Br	-1.8%	-1.4%	i	-1.2%	3.3%	x
